Experimental findings from PubChem BioAssay (EPA / NIEHS) are described below.

Where “and” joins values, the source holds several entries; their conditions need not be identical. Equal entries are not always repeated. Some structures have more than one record in an assay (separate samples or runs), and their calls can disagree. Calls of active or inactive are those of the source. How the source made its calls: active means hit-call score of the fitted dose curve at least 0.9, where 1 is the maximum; inactive means score below 0.9.

Read-out in assay [1]: Vascular cell adhesion molecule 1 (VCAM1), VCAM1 (gene 7412)
In words: BSK_4H_VCAM1: BioMAP Diversity Plus: 4H Assay for Vascular cell adhesion molecule 1 (VCAM1) Biomarker Activity (AID 2283033).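 On outcome: cell-surface VCAM-1 protein measured by ELISA.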 Conditions: primary human endothelial cells (HUVEC); actives raise or lower the signal. A digest of the protocol:
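HUVEC, 24 h post-dose; VCAM-1 by ELISA. Bidirectional curve fit vs DMSO baseline. Parallel SRB total-protein stain (0.1% SRB after 10% TCA fixation, 560 nm) for cytotoxicity.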

Read-out in assay [2]: Interferon-gamma inducible Protein 10 (IP10), CXCL10 (gene 3627)
Description: BSK_BE3C_IP10: BioMAP Diversity Plus: BE3C Assay for Interferon-gamma inducible Protein 10 (IP10) Biomarker Activity (AID 2283034). Conditions: primary human bronchial epithelial cells; actives raise or lower the signal. A digest of the protocol:
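ELISA readout of IP-10 in BE3C system: primary human bronchial epithelial cells, 24 h post-dosing; bidirectional curve fit vs DMSO baseline.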

Read-out in assay [3]: Monokine induced gamma interferon (MIG), CXCL9 (gene 4283)
In words: BSK_BE3C_MIG: BioMAP Diversity Plus: BE3C Assay for Monokine induced gamma interferon (MIG) Biomarker Activity (AID 2283035).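 On outcome: MIG protein measured by ELISA in BE3C cultures after 24 h of dosing.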 Conditions: primary human bronchial epithelial cells; actives raise or lower the signal. The method, boiled down: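 Dose cells (human primary bronchial epithelial), incubate 24 h, quantify MIG by ELISA, then fit concentration–response in both directions relative to DMSO control.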

Read-out in assay [4]: Transforming growth factor beta 1 (TGFb1), TGFB1 (gene 7040)
In words: BSK_BE3C_TGFb1: BioMAP Diversity Plus: BE3C Assay for Transforming growth factor beta 1 (TGFb1) Biomarker Activity (AID 2283036;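 on outcome: TGF-b1 protein level measured by ELISA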). Conditions: primary human bronchial epithelial cells; actives raise or lower the signal. The method, boiled down: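 Read-out: ELISA for TGF-b1 in primary human bronchial epithelial cultures, 24 h post-dose. Bidirectional curve fitting vs DMSO control; gain or loss of signal both scored.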

Read-out in assay [5]: Plasminogen activator inhibitor-1 (PAI1), SERPINE1 (gene 5054)
Description: BSK_BE3C_PAI1: BioMAP Diversity Plus: BE3C Assay for Plasminogen activator inhibitor-1 (PAI1) Biomarker Activity (AID 2283037). Conditions: primary human bronchial epithelial cells; actives raise or lower the signal. The method, boiled down: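 ELISA read-out of PAI-1 from human bronchial epithelial primary cells, 24 h post-dosing; bidirectional curve fit vs DMSO baseline, gain or loss of signal scored.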

Read-out in assay [6]: urokinase plasminogen activator (uPA), PLAU (gene 5328)
Description: BSK_BE3C_uPA: BioMAP Diversity Plus: BE3C Assay for urokinase plasminogen activator (uPA) Biomarker Activity (AID 2283038).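 On outcome: uPA protein level quantified by ELISA in cell cultures; uPA read one day after compound addition.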 Conditions: primary human bronchial epithelial cells; actives raise or lower the signal. The method, boiled down: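 Using confluent primary human lung bronchial epithelial cultures, we dosed chemicals, waited 24 h, then ran a uPA ELISA, fitting bidirectionally against DMSO.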

Read-out in assay [7]: Urokinase-type plasminogen activator receptor (uPAR), PLAUR (gene 5329)
In words: BSK_BE3C_uPAR: BioMAP Diversity Plus: BE3C Assay for Urokinase-type plasminogen activator receptor (uPAR) Biomarker Activity (AID 2283039).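 On outcome: uPAR protein level measured by ELISA on the cells; cells exposed to compound for one day before measurement.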 Conditions: primary human bronchial epithelial cells; actives raise or lower the signal. A digest of the protocol: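 ELISA readout of uPAR on human lung primary bronchial epithelial cells, 24 h post-dosing. Bidirectional curve fit relative to DMSO vehicle baseline; gain or loss of signal both scored.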

Read-out in assay [8]: Interleukin-6 (IL6), IL6 (gene 3569)
In words: BSK_CASM3C_IL6: BioMAP Diversity Plus: CASM3C Assay for Interleukin-6 (IL6) Biomarker Activity for (AID 2283040). Conditions: primary human coronary artery smooth muscle cells; actives raise or lower the signal.

Read-out in assay [9]: Tissue plasminogen activator (tPA), PLAT (gene 5327)
In words: BSK_BE3C_tPA: BioMAP Diversity Plus: BE3C Assay for Tissue plasminogen activator (tPA) Biomarker Activity (AID 2283041).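 On outcome: tPA level quantified by ELISA one day after compound addition.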 Conditions: primary human bronchial epithelial cells; actives raise or lower the signal. A digest of the protocol:
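ELISA read-out of tPA on human primary bronchial epithelial cells, 24 h post-dosing; bidirectional fit vs DMSO negative control/baseline.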

Read-out in assay [10]: Interleukin-8 (IL8), CXCL8 (gene 3576)
In words: BSK_CASM3C_IL8: BioMAP Diversity Plus: CASM3C Assay for Interleukin-8 (IL8) Biomarker Activity (AID 2283042).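 Further: IL-8 protein level quantified by ELISA.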 Conditions: primary human coronary artery smooth muscle cells; actives raise or lower the signal.

Read-out in assay [11]: Human Leukocyte Antigen - DR isotype (HLADR), HLA-DRA (gene 3122)
In words: BSK_CASM3C_HLADR: BioMAP Diversity Plus: CASM3C Assay for Human Leukocyte Antigen - DR isotype (HLADR) Biomarker Activity (AID 2283043).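 Further: cell-surface HLA-DR protein level quantified by ELISA.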 Conditions: primary human coronary artery smooth muscle cells; actives raise or lower the signal.

Read-out in assay [12]: Macrophage colony-stimulating factor (MCSF), CSF1 (gene 1435)
Description: BSK_CASM3C_MCSF: BioMAP Diversity Plus: CASM3C Assay for Macrophage colony-stimulating factor (MCSF) Biomarker Activity (AID 2283044).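 Further: M-CSF protein amount quantified by ELISA after 24 h exposure.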 Conditions: primary human coronary artery smooth muscle cells; actives raise or lower the signal.

Read-out in assay [13]: Low-density lipoprotein receptor (LDLR), LDLR (gene 3949)
In words: BSK_CASM3C_LDLR: BioMAP Diversity Plus: CASM3C Assay for Low-density lipoprotein receptor (LDLR) Biomarker Activity (AID 2283045).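 Further: LDLR protein level on the cell surface quantified by ELISA.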 Conditions: primary human coronary artery smooth muscle cells; actives raise or lower the signal.

Read-out in assay [14]: Monocyte Chemoattractant Protein-1 (MCP1), CCL2 (gene 6347)
Description: BSK_CASM3C_MCP1: BioMAP Diversity Plus: CASM3C Assay for Monocyte Chemoattractant Protein-1 (MCP1) Biomarker Activity (AID 2283046).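 Further: MCP-1 level quantified by ELISA 24 h after dosing.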 Conditions: primary human coronary artery smooth muscle cells; actives raise or lower the signal.

Assay [15] can be described thus: BSK_CASM3C_Proliferation: Cell Proliferation Assessment in the BioMAP Diversity Plus: CASM3C Assay (AID 2283047).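 Further: sulforhodamine B total protein stain as relative cell number at 560 nm; sub-confluent cells exposed 48 h before staining; fitted both ways against DMSO so gain or loss of cell number.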 Conditions: primary human coronary artery smooth muscle cells.
Read-out in assay [16]: Monokine induced gamma interferon (MIG), CXCL9 (gene 4283)
In words: BSK_CASM3C_MIG: BioMAP Diversity Plus: CASM3C Assay for Monokine induced gamma interferon (MIG) Biomarker Activity (AID 2283048).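 Further: MIG protein level measured by ELISA.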 Conditions: primary human coronary artery smooth muscle cells; actives raise or lower the signal.

Read-out in assay [17]: serum amyloid A (SAA), SAA1 (gene 6288)
In words: BSK_CASM3C_SAA: BioMAP Diversity Plus: CASM3C Assay for serum amyloid A (SAA) Biomarker Activity (AID 2283049).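 Further: SAA protein level quantified by ELISA.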 Conditions: primary human coronary artery smooth muscle cells; actives raise or lower the signal.

Assay [18] is described as follows: BSK_CASM3C_SRB: Viability Assessment in the BioMAP Diversity Plus: CASM3C Assay (AID 2283050).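 Further: total protein by SRB staining as cytotoxicity measure in parallel cultures; cells exposed to compound for 24 h.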 Conditions: primary human coronary artery smooth muscle cells.
Read-out in assay [19]: Thrombomodulin, THBD (gene 7056)
In words: BSK_CASM3C_Thrombomodulin: BioMAP Diversity Plus: CASM3C Assay for Thrombomodulin Biomarker Activity (AID 2283051).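 Further: thrombomodulin protein level measured by ELISA 24 h after dosing.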 Conditions: primary human coronary artery smooth muscle cells; actives raise or lower the signal.

Read-out in assay [20]: Tissue Factor, F3 (gene 2152)
Description: BSK_CASM3C_TissueFactor: BioMAP Diversity Plus: CASM3C Assay for Tissue Factor Biomarker Activity (AID 2283052).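 Further: cell surface tissue factor protein level read by ELISA.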 Conditions: primary human coronary artery smooth muscle cells; actives raise or lower the signal.

A word on the AC50: it is the concentration giving half of the maximal activity seen.

Regarding `OCCN1CN(CCO)CN(CCO)C1`, the AC50 in assay [1] was 29.8 µM (active); in [12], 5 µM (active); in assay [13] it was 0.17 µM (active); in [18] it was 20 µM (active). In addition, the result in assay [2], in assay [3], in assay [4], in assay [5], in assay [6] and in assay [7] was inactive. Also, the outcome in assay [8], in assay [9], in assay [10], in assay [11], in assay [14] and in [15] was inactive. Moreover, the result in [16], in [17], in [19] and in assay [20] was inactive.
For the compound `CCCCCCCCCCCCOS(=O)(=O)O`, the outcome in assay [1], in assay [8], in assay [10], in [11], in assay [12] and in assay [13] was inactive. For the same compound, the outcome in assay [15], in [16], in assay [18], in assay [19] and in assay [20] was inactive. Also, the AC50 in assay [2] is 12.5 µM (active); in assay [3] it was 26.4 µM (active); in [4], 28.7 µM (active); in [5] it was 33.3 µM (active); in assay [6], 31.6 µM (active); in assay [7], 32.8 µM (active). In addition, the AC50 in [9] is 27.5 µM (active).
On to `CC(C)(C)c1ccc(O)c(O)c1`, for which the results for the AC50 in assay [1] and in [19] were 17.1 µM (active) and 20 µM (active), respectively. The outcome in [2], in assay [3], in assay [4], in assay [5], in assay [6] and in assay [7] was inactive. For the same compound, the result in [8], in assay [9], in [11], in assay [12], in [13] and in [14] was inactive. Besides, the result in assay [16], in assay [17], in [18] and in [20] was inactive.
Regarding `C=CC(=O)OCCC(F)(F)C(F)(F)C(F)(F)C(F)(F)C(F)(F)C(F)(F)C(F)(F)C(F)(F)F`, the result in assay [1], in [2], in assay [3], in assay [5], in assay [6] and in assay [7] was inactive. For the same compound, the result in assay [8], in assay [9], in assay [10], in [11], in assay [12] and in [13] was inactive. Besides, the result in assay [14], in assay [15], in assay [16], in assay [17], in assay [18] and in assay [19] was inactive. Also, the result in assay [20] was inactive.
As to `COC1=CC(=O)C[C@@H](C)[C@]12Oc1c(Cl)c(OC)cc(OC)c1C2=O`, the result in assay [1], in [2], in assay [3], in [4], in [5] and in assay [6] was inactive. Besides, the result in [7], in assay [8], in assay [10], in assay [11], in assay [12] and in [13] was inactive. The result in assay [16], in [17], in assay [18] and in assay [19] was inactive. The results for the AC50 in [14], in assay [15] and in assay [20] were 4.25 µM (active), 7.06 µM (active) and 2.12 µM (active), respectively.
`O=S(=O)(O)C(F)(F)C(F)(F)C(F)(F)C(F)(F)C(F)(F)C(F)(F)C(F)(F)C(F)(F)C(F)(F)C(F)(F)F`: the outcome in [1], in assay [3], in [6], in assay [7], in assay [8] and in [9] was inactive. The outcome in assay [10], in assay [11], in assay [12], in assay [13], in [14] and in assay [15] was inactive. Also, the result in assay [16], in assay [18], in assay [19] and in assay [20] was inactive. For the same compound, the AC50 is 13.3 µM (active) and 12 µM (active) in [2]; 7.29 µM (active) and 5.4 µM (active) in assay [5]; 21.5 µM (active) in [7]; 13.3 µM (active) in [12]; 8.66 µM (active) in assay [16]; 13.3 µM (active) and 20.4 µM (active) in [17]. In addition, the half-maximal activity concentration (AC50) in assay [19] is 13.3 µM (active).
